Consider 91 compounds from PubChem BioAssay AID449762 (Southern Research Specialized Biocontainment Screening …, 2010).

The whole screen tested about 330,000 compounds, of which about 1,900 (0.58%) were called active. Another 4% or so got no clear call; they are omitted. Only a sample is shown. Results with a measured potency or affinity are listed apart. A number with no mark means an inactive call. No stated cut-off is given here; in the data, inconclusive means inhibition above about 70% without an active follow-up result; inactive means below that.

One may read the inhibition as the drop in the measured response relative to a control, in per cent.

This experiment is described as follows: M. tuberculosis growth inhibition, HTS (AID 449762).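 Further: bacterial growth assessed after seven days of incubation.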 To be noted: M. tuberculosis H37Rv growth inhibition, 7H9 media; at 25 µM; active compounds read high.
For `Cc1ccc(NC(=O)CSCC(=O)N=c2sccn2C)cc1`, the inhibition is -9.96%. In the case of `CCc1nc2c(c(=O)c3ccccc3n2C)c(=O)n1C1CCCCCC1`, the inhibition was 6.04%. On to `Cc1nc2c(c(=O)c3ccccc3n2C)c(=O)n1C1CCCCCC1`, for which the inhibition is -2.45%. In the case of `COc1ccc(OC)c(S(=O)(=O)N2CCCCC2C(=O)O)c1` (stereo unspecified), the inhibition was -12.8%.

For the compound `COc1ccccc1OCCCCN1CCN(c2ccccc2OC)CC1`, the inhibition is -3.03%. Regarding `COc1ccccc1N1CCN(CCCCOc2c(OC)cccc2OC)CC1`, the inhibition is 4.13%. As for `CN(C)c1cccc2c1c(NC(=O)c1ccc(F)cc1)nn2C`, the inhibition was -5.17%.

For the compound `Cc1nc2c(c(=O)[nH]1)C(c1ccc([N+](=O)[O-])cc1)c1c(c3ccccc3oc1=O)O2` (stereo unspecified), the inhibition was 4.87%. To `O=S(=O)(NC1CC(NS(=O)(=O)OCC(Cl)(Cl)Cl)C2CCCCC12)OCC(Cl)(Cl)Cl` (stereo unspecified) belongs 4.68%; to `CCC1Oc2ccc(C)cc2N(CC(=O)N2CCCC2)C1=O` (stereo unspecified), 9.77%; to `CC1(C)Oc2ccc3ccc(=O)oc3c2/C(=C/O)C1=O`, 2.64%. Turning to `COC1=Cc2c(ccc3ccc(=O)oc23)OC1(C)C`, the inhibition was 1.79%. Turning to `O=C(OCc1nnc(-c2ccc(Cl)cc2)o1)C12CC3CC(CC(O)(C3)C1)C2`, the inhibition was 7.22%. With `CCOC(=O)c1cc(C(=O)NC(C)c2ccccc2)c(C)[nH]c1=O` (stereo unspecified), the inhibition was -4.64%. As for `CCOC(=O)c1nnc(-c2ccccc2)nc1Sc1c(Cl)cccc1Cl`, the inhibition was 4.17%.

Regarding `CCOC(=O)c1c(NCc2ccccc2)n[nH]c1C`, the inhibition was -5.08%. Consider `CCOC(=O)c1nnc(-c2ccccc2)nc1NC`, for which the inhibition was -30.8%. In the case of `CCOC(=O)c1nnc(-c2ccc(C)cc2)nc1Sc1ccccc1Cl`, the inhibition was 13.5%. In the case of `O=C(CCN1C(=O)/C(=C\c2ccccc2Cl)SC1=S)Nc1cccnc1` it was 2.83%; in that of `COC(=O)C1C2c3ccccc3OC1(C)N=c1s/c(=C/c3cn(C)nc3C)c(=O)n12` (stereo unspecified), -3.81%; in that of `CC(=O)C1C2c3ccccc3OC1(C)N=c1s/c(=C/c3cn(C)nc3C)c(=O)n12` (stereo unspecified), 1.62%. On to `COc1ccc(-c2cc3ccccc3oc2=O)cc1NC(=O)c1cccnc1`, for which the inhibition was 4.8%. In the case of `COc1ccc(-c2cc3ccccc3oc2=O)cc1NC(=O)c1ccc(Br)o1` it was -2.95%.

Take `Cn1c(-c2nonc2N)nc2ccccc21`: the inhibition was 0.49%. On to `COc1ccccc1C(c1c(N)n(C)c(=O)n(C)c1=O)C(C)[N+](=O)[O-]` (stereo unspecified), for which the inhibition was 43.9%. As to `CC(C(c1cccs1)c1c(N)n(C)c(=O)n(C)c1=O)[N+](=O)[O-]` (stereo unspecified), the inhibition is -8.45%.

For `O=C(CSCc1cc(=O)n2nc(C3CC3)sc2n1)Nc1ccc(F)cc1`, the inhibition is -2.05%. Consider `C[C@H](NC(=O)c1nc[nH]c1C(=O)NC1CCN(C(=O)OC(C)(C)C)CC1)C(=O)OCc1ccccc1`, for which the inhibition is -4.49%.

On to `CC(C)(C)OC(=O)N1CCC(NC(=O)c2[nH]cnc2C(=O)N[C@@H](Cc2ccccc2)C(=O)OCc2ccccc2)CC1`, for which the inhibition was -4.13%. To `Cc1ccc(NC2CCCN(C(=O)c3cccc4nccnc34)C2)cc1C` (stereo unspecified) belongs -9.4%; to `NS(=O)(=O)c1ccc(-c2ccc(/C=C3\SC(=S)N(C4CCS(=O)(=O)C4)C3=O)o2)cc1` (stereo unspecified), 0.18%. As for `NS(=O)(=O)c1ccc(-c2ccc(C=NC3CCS(=O)(=O)C3)o2)cc1` (stereo unspecified), the inhibition was -12%. As for `O=C(CCc1nc2ccccc2c(=O)[nH]1)N1CCN(S(=O)(=O)c2cccc(F)c2)CC1`, the inhibition is -17.1%.

`NC(=O)NC(CC(=O)NCCCc1ccccc1)c1ccc(Cl)cc1` (stereo unspecified): the inhibition was 5.17%.

As to `CS(=O)(=O)c1ccc(C(=O)Nc2cc(S(C)(=O)=O)ccc2Cl)cc1`, the inhibition was 2.11%. To `COc1ccc(OC)c(C2C=C(c3ccc(C)c(C)c3)Nc3nnnn32)c1` (stereo unspecified) belongs 4.57%; to `COc1ccccc1C1C=C(c2ccc(C)cc2)Nc2nnnn21` (stereo unspecified), -0.45%; to `COC(=O)C(C)(C)ONC(=O)Nc1ccc(C)cc1`, 0.62%.

As to `COc1ccc(Cl)cc1N(CC(=O)NC(C)(C)C)S(=O)(=O)c1ccc(C)c([N+](=O)[O-])c1`, the inhibition is -3.67%.

On to `CCC(CC)C(=O)Nc1nnc(SCC(=O)N2CCN(c3ccccc3OC)CC2)s1`, for which the inhibition is 4.18%.

For `Cc1ccc(C(=O)Nc2ccccc2Sc2ccccc2)cc1`, the inhibition was 9.64%. Take `Cc1ccc(C(=O)CC(=O)c2ccccc2)cc1`: the inhibition was 61.8%. Take `COc1ccc(C)cc1NC(=O)c1ccc(NC(=O)CC2SC(N3CCCC3)=NC2=O)cc1` (stereo unspecified): the inhibition was 1.94%. Consider `CCN(CC)CC1C(=O)N(c2ccc(OC)cc2)C1c1ccccc1` (stereo unspecified), for which the inhibition was -4.16%. On to `COCCn1c(=O)[nH]c2cc(C(=O)N3CCN(c4ccccc4)CC3)ccc2c1=O`, for which the inhibition was 5.58%. With `COc1ccccc1CNC(=O)/C=C/c1ccc(Br)o1`, the inhibition is 3.6%. `Cc1cc(/C=N/O)c(C)n1-c1ccccc1`: the inhibition is -2.51%. In the case of `CN(C)c1ccc(/C=C/c2ccc3ccccc3[n+]2C)cc1` it was 66.1%. Take `CC(C)[C@H](NC(=O)c1cc2cc(Cl)ccc2n1C)C(=O)N[C@@H](C(=O)O)c1ccccc1`: the inhibition is -9.63%. Turning to `CCc1ccc(/C=C2/Sc3ccccc3N(CC(=O)NCCCN3CCOCC3)C2=O)cc1`, the inhibition is 38.4%. Consider `CC(C)(C)c1cc(-c2nc(N)nc(N)n2)cc(C(C)(C)C)c1`, for which the inhibition is 9.97%. Consider `CC(C)(C)c1ccc(-c2nc(N)nc(N)n2)cc1`, for which the inhibition was -3.01%. Take `NC(=O)c1cccc2c3c([nH]c12)CCCC3`: the inhibition is -3.75%.

For the compound `CCOC(=O)C1CCCc2c1[nH]c1c(C(=O)O)cccc21` (stereo unspecified), the inhibition was 9.6%. As for `CCOc1ccc(CCNC(=O)C2=C(C)C(=O)OC23CCCCC3)cc1OCC`, the inhibition was -0.34%.

In the case of `C[C@H](CO)N1C[C@H](C)[C@@H](CN(C)C(=O)Nc2ccccc2)Oc2ccc(NC(=O)Cc3ccccc3)cc2C1=O`, the inhibition is 0.43%. As to `CCOC(=O)Cn1nc(/C=C/c2ccc(OC)cc2)ccc1=O`, the inhibition was -1.75%. `Cc1nn(C)c(NC(=O)c2ccccc2Cl)c1Br`: the inhibition was -4.03%. Take `Cc1nn(C(C)(C)C)c(NC(=O)c2ccc(Cl)cc2)c1Br`: the inhibition was -3.55%. For `COc1cc(C)ccc1OCC(=O)Nc1ccccc1N1CCOCC1`, the inhibition was 0.365%.

Take `Cc1nnc(SCc2c(Cl)cccc2Cl)n(N)c1=O`: the inhibition is -0.46%. `Cc1ccccc1CSc1nnc(C)c(=O)n1N`: the inhibition is 0.74%. Consider `O=C(CSc1nc(-c2ccco2)cc(C(F)(F)F)n1)NC1CCCC1`, for which the inhibition was -5.38%. Consider `Cc1ccc(CNC(=O)CCc2c(C)nc3c(c(C)nn3-c3ccc(C)cc3)c2C)cc1`, for which the inhibition is 0.88%. For the compound `Cc1nc2c(c(C)nn2-c2ccccc2)c(C)c1CCC(=O)Nc1ccc(CN2CCCC2)cc1`, the inhibition was 55.7%. As for `CCN(CC)S(=O)(=O)c1ccc(C(=O)N2CCN(CCN3C(=O)c4cccc5cccc(c45)C3=O)CC2)cc1`, the inhibition was -0.01%.

With `Cn1c(CCNC(=O)c2cccs2)nnc1SCC(=O)Nc1nc(-c2ccccc2)cs1`, the inhibition is -0.83%. In the case of `Cc1cc(C)n2nc(C(=O)OCC(=O)Nc3ccc(C)c(F)c3)nc2n1` it was -2.78%; in that of `COc1ccc(/C=C/C(=O)c2sc(-c3ccccc3)nc2C)cc1`, -17.3%.

On to `Cc1ccc(N/C=C/C(=O)c2sc(-c3ccccc3)nc2C)cc1`, for which the inhibition was 11.4%. With `COc1ccc(NC(=O)c2sc(-c3ccccc3)nc2C)c(OC)c1`, the inhibition was 3.27%. Take `Cc1nc(-c2ccccc2)sc1C(=O)/C=C/c1ccc(Cl)cc1`: the inhibition was 36.1%. To `Cc1ccc(S(=O)(=O)CCC(=O)NCc2ccco2)cc1` belongs -10.5%; to `O=C(Nc1ccc(N2CCOCC2)c(Cl)c1)c1ccc(-n2cnnc2)cc1Cl`, 2.83%; to `COc1ccc(-n2c(CNCCc3ccc(C)cc3)nc3ccccc3c2=O)cc1`, 14.6%.

As to `COc1ccc(CN2CCN(c3ccc(F)cc3)CC2)c(OC)c1OC`, the inhibition is 0.31%.

On to `COc1ccc(CN2CCN(S(=O)(=O)c3ccc(F)cc3)CC2)c(OC)c1OC`, for which the inhibition was 9.52%. Regarding `Cc1ccc(S(=O)(=O)N2CCOCC2)cc1NC(=O)C(c1ccc(Cl)cc1)C(C)C` (stereo unspecified), the inhibition is -2.19%. In the case of `CCOC(=O)[C@H]1[C@H]2COc3ccc(OC)cc3[C@@H]2N2C(=O)c3ccccc3NC(=O)[C@@]12C`, the inhibition was 3.81%. Consider `CC(NC(=O)c1cc(COc2ccc3ncccc3c2)on1)c1ccc(F)cc1` (stereo unspecified), for which the inhibition was 6.82%. Regarding `Cc1cc(C)n(CCNC(=O)c2cc(COc3ccc4ncccc4c3)on2)n1`, the inhibition was 4.76%. For the compound `Cc1ccc(/C=N/NC(=O)Cc2ccc(Cl)cc2)c(O)c1`, the inhibition is -1.94%. To `O=C(COc1ccccc1F)Nc1ccc(S(=O)(=O)Nc2nccs2)cc1` belongs 3.76%; to `O=C(C1=C[C@@H](c2ccc(C(F)(F)F)cc2)C[C@@H](OCc2ccc(CO)cc2)O1)N1CCN(Cc2ccccc2)CC1`, 5.34%.

Turning to `Cc1ccc(C(=O)Nc2cc(C(F)(F)F)ccc2-n2cncn2)o1`, the inhibition was -8.09%. In the case of `O=C(Nc1cc(C(F)(F)F)ccc1-n1cncn1)c1ccc(Br)cc1` it was -2.45%; in that of `Cc1c(C(=O)O)oc2ccc(S(=O)(=O)NCCC3=CCCCC3)cc12`, -7.6%; in that of `CC(=O)N1CCCc2cc(S(=O)(=O)NC(C(=O)NCc3ccc(C)cc3)C(C)C)ccc21` (stereo unspecified), 9.01%. `Cc1ccc(C(=O)Cn2cncn2)cc1`: the inhibition was 9.3%. Regarding `CCCCn1c(O)c(/C=C2\C=Nc3ccccc32)c(=O)[nH]c1=O`, the inhibition is 12.7%. With `Cn1c(O)c(/C=C2/C=CC=N2)c(=O)[nH]c1=O`, the inhibition is 17.3%.
